# Measurements from the supplement of paper PMC6555819.
# Experiments:
# Assay in all cases: PBM binding z-score (relative to random genomic background probes); higher = stronger binding; sequences stand for … in GC…GCGATTGACAGCGTAGAATGAAGG
# [1] = test system: PPARg:RXRa DBDmut IVT, anti-RXR (DBD mutation: RXRa K156A/R161A, NR concentration 270 nM, RXRa partner concentration 90 nM)
# Outline: (§1)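 Binding buffer was PBS pH 7.4 with 2% milk, 0.02% Triton X-100, 1 mM DTT, 0.2 mg/mL BSA and 0.4 mg/ml salmon testes DNA. In it, ligand-free nuclear receptor dimers were incubated 1 h on custom Agilent 4×180K protein-binding microarrays carrying double-stranded probes. Antibodies against each partner (one per run) detected binding, and z-scores were calculated against random background probes after regression normalization of scanned fluorescence.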
# [2] = test system: PPARg:RXRa IVT, anti-PPARg (NR concentration 270 nM, RXRa partner concentration 90 nM)
# Outline: as §1
# [3] = test system: PPARg DBDmut:RXRa IVT, anti-PPARg (DBD mutation: PPARg1 K132A/R137A, NR concentration 270 nM, RXRa partner concentration 90 nM)
# Outline: as §1
# [4] = test system: PPARg DBDmut IVT, anti-PPARg (DBD mutation: PPARg1 K132A/R137A, NR concentration 270 nM)
# Outline: as §1
# [5] = test system: PPARg homodimer (NR concentration 180 nM)
# Outline: as §1
# [6] = test system: PXR:RXRa (NR concentration 270 nM, RXRa partner concentration 90 nM)
# Outline: as §1
# [7] = test system: PXR homodimer (NR concentration 270 nM)
# Outline: as §1
# [8] = test system: RARa:RXR (NR concentration 270 nM, RXRa partner concentration 90 nM)
# Outline: as §1
# [9] = test system: RARa homodimer (NR concentration 270 nM)
# Outline: as §1
# [10] = test system: RARb:RXRa (NR concentration 270 nM, RXRa partner concentration 90 nM)
# Outline: as §1
# [11] = test system: RARb homodimer (NR concentration 270 nM)
# Outline: as §1
# [12] = test system: RARg:RXRa (NR concentration 270 nM, RXRa partner concentration 90 nM)
# Outline: as §1
# [13] = test system: RARg homodimer (NR concentration 270 nM)
# Outline: as §1
# [14] = test system: RXRa DBDmut IVT, anti-RXR (DBD mutation: RXRa K156A/R161A, NR concentration 90 nM)
# Outline: as §1
# [15] = test system: RXRa homodimer (NR concentration 180 nM)
# Outline: as §1
# [16] = test system: THRa:RXRa (NR concentration 90 nM, RXRa partner concentration 90 nM)
# Outline: as §1
# [17] = test system: THRa homodimer (NR concentration 90 nM)
# Outline: as §1
# [18] = test system: VDR:RXRa (NR concentration 270 nM, RXRa partner concentration 90 nM)
# Outline: as §1
# [19] = test system: VDR homodimer (NR concentration 270 nM)
# Outline: as §1
Sequence,PBM binding z-score [1],PBM binding z-score [2],PBM binding z-score [3],PBM binding z-score [4],PBM binding z-score [5],PBM binding z-score [6],PBM binding z-score [7],PBM binding z-score [8],PBM binding z-score [9],PBM binding z-score [10],PBM binding z-score [11],PBM binding z-score [12],PBM binding z-score [13],PBM binding z-score [14],PBM binding z-score [15],PBM binding z-score [16],PBM binding z-score [17],PBM binding z-score [18],PBM binding z-score [19]
TAGCCTAGGTCATGCGGGCGAGTATAGTGTCGGC,1.54,2.78,-0.28,-1,0.366,0.704,-0.37,1.97,-0.358,3.54,2.94,3.64,3.75,0.518,2.68,2.89,1.22,1.72,0.494
GCTGCTAGGACAACTGATGGTCAGCTAAAGCTCG,0.688,-0.573,-1.55,-1.57,-1.24,-1.1,-1.66,-1.08,-1.4,0.341,0.137,-0.166,0.37,-0.0279,-0.722,0.434,-0.447,-0.904,-1.49
CCTACTGGCCCATCAGGTCATTGATATCAACGTT,-0.199,1.1,-0.917,0.381,1.47,1.61,0.678,1.83,0.604,1.71,2.36,1.72,1.54,0.0636,1.13,3.29,3.04,1.78,1.9
TCTCGGAGGACACGAAATGTCAGAGCTCGACATC,1.31,-0.0738,0.273,-0.287,-0.365,-0.0137,-0.515,0.332,-0.679,1.56,1.04,0.897,1.7,0.78,0.302,1.54,0.334,0.0899,-0.342
CCTACTGGGCCATTCACAGGTCATTGATCATATG,4.38,4.07,0.164,0.233,1.37,2.11,0.599,2.4,0.567,2.03,2.72,2.69,1.66,0.46,1.34,2.01,0.728,–,1.17
CCTACTGGGCGAAAAAGGTCATTGATGCCGATAA,0.836,1.94,-0.234,-0.941,2.25,4.39,1.04,4.66,0.67,3.68,4,3.97,3.43,0.151,4.51,3.05,-0.0329,4.21,1.75
GCAAACAGGTGAAACGCAGGTAACTCAGGGTGGC,2.26,1.32,-0.68,-0.00566,-0.416,-0.255,-0.519,0.397,-0.686,0.596,0.0626,0.796,0.0633,-0.459,0.616,1.52,-0.516,-0.424,-0.658
CGAACTAGGTCATCCAGGACAGTGAGTACATTGA,8.47,8.31,2.59,1.36,2.5,2.8,8.11,2.46,0.186,3.92,3.03,4.04,5.08,2.58,3.02,3.65,2.14,5.02,4.1
ATCTCTAGGTAACCAAGTTCAGTGATTGCCGAAC,3.9,2.88,1.17,1.33,0.823,1.96,2.46,0.708,0.307,1.18,1.45,0.546,0.823,1.02,0.505,1.44,0.949,4.17,2.76
ACTAGCGGGCCAAGGGTCACTCAAGATTAGTCCG,0.353,3.65,-0.682,-0.893,0.892,3.21,-0.327,4.1,0.108,3.38,3.7,3.9,3.71,0.364,4,2.62,-0.0687,2.66,1.07
GGAACGAGGGTATTCGAGTTGATAGCATGGCGAT,0.383,0.201,-0.0387,-0.595,-0.648,1.19,-0.17,0.11,-0.18,-0.145,-0.529,-0.0783,0.118,0.869,0.0441,1.82,-1.03,1.18,0.63
CCTACTGGGCCAGAAAGGTCATTGATGCCGATAA,2.56,3.3,-0.848,-1.13,2.14,4.76,2.21,5.01,1.75,3.73,4.36,4.7,4.43,0.0732,5.18,2.88,0.378,4.91,2.56
ATAATGAGGTTACCAAAGATCAGGGAAACGCTTG,4.27,3.93,1.55,1.88,0.591,1.51,0.204,1.93,1.22,2.14,1.15,2.37,1.95,1.32,2.72,2.8,1.1,1.81,0.486
GCTAGTAGATCAAGGTTAAGAAAGACTAAGCTAA,1.22,0.943,-0.176,-0.411,-0.263,0.229,0.0369,0.542,0.169,0.561,0.204,0.392,0.168,-0.105,0.832,1.01,-0.473,-0.00199,-0.442
TCTATTAGTTGATTAGGGCGACCGAAACAGCGGA,2.11,0.486,0.791,0.554,0.93,0.452,0.338,0.407,1.27,0.629,0.492,0.141,0.348,1.14,0.378,0.191,0.249,0.776,0.212
CTACCAAGGTGAACAAGGTCGTAGATTACTATTC,2.43,2.87,0.349,0.813,0.756,2.37,0.924,2.56,0.0983,2.17,1.98,2,1.6,0.741,2.24,3.24,1.88,5.56,1.72
GCTGCTAGGTCAACTAATGGTCAGCTAAAGCTCG,4.24,3.84,-0.334,-0.784,1.66,1.37,-0.568,2.35,-0.116,4.03,3.51,5.28,5.52,1.38,2.65,2.74,0.777,1.35,-0.0577
AGAATGAGGTTACCAACGATCAGGGAAACGCTTG,3.37,3.5,0.997,1.46,0.587,0.991,-0.0709,2.01,-0.203,1.83,0.885,1.97,1.6,1.08,2.45,2.75,0.794,1.28,0.331
CGAACTAGGTCAAAGACAGTGAATCTCCGCACGC,8.07,8.21,4.15,2.23,1.24,1.06,0.0351,1.82,0.463,3.74,2.53,3.63,3.88,1.57,2.67,2.39,0.814,1.36,0.508
TCTATTAGTTGAAGGGCACCCGACGAGTCCGTTT,2.29,0.553,0.299,1.3,1.25,0.824,1,0.844,1.45,1.36,1.26,0.402,0.483,1.77,0.846,0.413,0.444,1.02,1.93
TCGAGTAGGTTAGTCGGGGCATTCTGCCAACATA,2.38,1.64,-0.758,-0.515,-0.211,-0.103,-0.171,-0.0333,-0.547,0.287,0.157,-0.242,-0.393,0.374,-0.128,0.983,-0.375,2.15,0.287
CGTCCAATGTCAATGCTAGGTCAGTGAAAGCATT,0.333,0.858,-0.586,-0.143,0.93,0.655,-0.0465,1.27,-0.0899,2.17,2.73,3.07,1.98,0.448,0.676,2.23,0.915,0.803,0.181
TCAGACAGGTGAAGGTATCTCAGGTACGCAGTCG,2.51,0.967,-0.232,0.111,0.602,0.375,0.13,0.509,0.153,1.08,0.873,0.518,0.586,1.55,0.95,1.2,0.503,0.814,0.113
CGTCCAAGGTCAGAGAGGTCGGTGAATGCCGAGT,2.42,2.66,-0.525,-1.08,0.814,3.88,5.12,2.96,-0.301,4.51,4.09,4.84,5.91,2.7,3.93,3.66,1.38,6.24,3.09
ATATGAAGGTTAAGGGTCATTCAGGTTGGTTCGC,2.29,4.44,1.32,1.46,3.39,5.84,2.27,6.97,1.13,4.19,4.38,5.3,3.81,2.14,7.12,3.95,1.5,6.02,4.67
TATACAGGGTCAAAGGCGAGAGTACGAATGTCGA,2.19,4.69,2.38,1.65,2.22,3.85,0.6,4.91,0.979,4.45,3.17,5.39,5.04,2.92,6.67,3.42,0.888,4.59,3.09
CTCGAAAGGTCGTGCTCAGGGGAGTATACCAAAC,0.876,1.67,0.228,0.455,1.54,2.79,0.224,3.43,-0.0621,3.88,2.53,4.03,3.44,2.02,4,2.77,0.415,3.14,1.13
ACAGACAGGTGATGAAGGTAACTAAGGCTATCAT,-0.224,0.73,0.827,-0.211,0.053,0.0666,0.104,0.191,0.0422,0.371,0.434,0.422,0.552,-0.521,0.185,1.28,0.245,0.295,-0.317
AGAACGAGGGCACGCTGACTTGATAGCAGAGTAG,3.96,4.19,0.288,0.937,-0.0871,0.461,-0.269,0.898,-0.516,2.44,1.15,1.84,1.95,1.66,1.34,1.76,-0.184,–,0.649
TAGCCTAGGTCATTCAGGGGCCGGTATAGAAAGC,1.8,2.62,0.426,-0.644,1.79,2.11,-0.0709,3.04,-0.178,3.79,2.86,5.32,4.21,1.88,3.01,3.42,0.635,–,1.53
